The list shows a part of the results. How many sequences the whole screen found active is unknown.
Target: furin, P09958
Assay: furin cleavage Z-score vs untreated control; higher = more cleavage, active = 3.5 or more, inactive = 1 or less, 8 variable residues between constant flanks
Description: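 Multiplexed peptide-cDNA fusion cleavage assay. 8-mer variable peptides flanked by constant Cys-Ala (N-term) and Ala-Gly-Asn-Ala-Ser-Ala-Ser-Ala (C-term) and conjugated to a cDNA oligonucleotide were bead-immobilised via the N-terminus. They were treated with purified furin at a 1:10 enzyme:substrate ratio in 50 mM HEPES pH 7.5, 1 mM CaCl2, 100 mM NaCl for 7.5, 15 or 30 min. Released cDNA was counted by next-generation sequencing, and log counts versus no-furin controls were lowess-adjusted and converted to robust Z-scores.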

furin, P09958, sequence (P09958 whole entry): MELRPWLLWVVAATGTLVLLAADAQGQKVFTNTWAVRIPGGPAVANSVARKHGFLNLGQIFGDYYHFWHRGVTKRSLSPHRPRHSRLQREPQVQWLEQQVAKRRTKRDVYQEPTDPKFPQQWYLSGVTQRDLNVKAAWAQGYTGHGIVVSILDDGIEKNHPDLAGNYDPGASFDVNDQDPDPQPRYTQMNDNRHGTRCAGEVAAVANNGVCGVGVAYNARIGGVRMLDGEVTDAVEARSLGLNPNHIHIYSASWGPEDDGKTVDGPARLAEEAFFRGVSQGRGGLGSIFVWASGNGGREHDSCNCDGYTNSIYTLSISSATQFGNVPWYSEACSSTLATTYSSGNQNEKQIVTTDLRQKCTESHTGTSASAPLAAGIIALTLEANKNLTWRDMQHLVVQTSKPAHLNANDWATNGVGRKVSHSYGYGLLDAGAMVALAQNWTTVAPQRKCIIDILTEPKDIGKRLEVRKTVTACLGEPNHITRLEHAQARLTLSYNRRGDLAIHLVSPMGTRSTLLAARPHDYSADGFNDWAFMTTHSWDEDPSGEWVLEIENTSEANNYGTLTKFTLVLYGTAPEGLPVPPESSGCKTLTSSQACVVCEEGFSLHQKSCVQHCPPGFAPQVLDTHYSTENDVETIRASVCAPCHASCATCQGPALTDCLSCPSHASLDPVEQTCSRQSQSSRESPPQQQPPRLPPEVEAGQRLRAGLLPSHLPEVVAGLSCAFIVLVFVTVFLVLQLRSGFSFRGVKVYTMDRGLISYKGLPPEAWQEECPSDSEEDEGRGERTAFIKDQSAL

B1: FS-539 (peptide)
chain: CAIDRRIARFAGNASASA
For B1, the “furin cleavage Z-score” value (7.5 min) was 1.87, the “furin cleavage Z-score” value (15 min) was 1.35 and the “furin cleavage Z-score” value (30 min) was 3.96 (active).

B2: FS-832 (peptide)
chain: CANCSREARGAGNASASA
With B2 the “furin cleavage Z-score” value (7.5 min) was -1.13 (inactive), the “furin cleavage Z-score” value (15 min) was -0.942 (inactive) and the “furin cleavage Z-score” value (30 min) was -0.54 (inactive).

B3: FS-551 (peptide)
chain: CANCSRKRRTAGNASASA
For B3, the “furin cleavage Z-score” value (7.5 min) was 9.83 (active), the “furin cleavage Z-score” value (15 min) was 9.81 (active) and the “furin cleavage Z-score” value (30 min) was 7.5 (active).

B4: FS-1147 (peptide)
chain: CAPGSRKRRTAGNASASA
In the case of B4, the “furin cleavage Z-score” value (7.5 min) is reported as 11.2 (active), the “furin cleavage Z-score” value (15 min) is reported as 13.8 (active) and the “furin cleavage Z-score” value (30 min) is reported as 9.92 (active).

B5: FS-208 (peptide)
chain: CAVVNRKARFAGNASASA
B5 was tested, and the “furin cleavage Z-score” value (7.5 min) was 6.98 (active), the “furin cleavage Z-score” value (15 min) was 8.16 (active) and the “furin cleavage Z-score” value (30 min) was 8.51 (active).

B6: HC222 (peptide)
chain: CAIDTLTCGFAGNASASA
With B6 the “furin cleavage Z-score” value (7.5 min) was 0.261 (inactive), the “furin cleavage Z-score” value (15 min) was -0.013 (inactive) and the “furin cleavage Z-score” value (30 min) was 0.099 (inactive).

B7: HC313 (peptide)
chain: CANCSIYPGHAGNASASA
B7 was tested, and the “furin cleavage Z-score” value (7.5 min) was 0.763 (inactive), the “furin cleavage Z-score” value (15 min) was -0.054 (inactive) and the “furin cleavage Z-score” value (30 min) was 0.871 (inactive).

B8: FS-171 (peptide)
chain: CAISERQARFAGNASASA
With B8 the “furin cleavage Z-score” value (7.5 min) was 0.813 (inactive), the “furin cleavage Z-score” value (15 min) was -0.669 (inactive) and the “furin cleavage Z-score” value (30 min) was 1.86.

B9: HC2526 (peptide)
chain: CASTPCSMHLAGNASASA
In the case of B9, the “furin cleavage Z-score” value (7.5 min) is reported as 0.123 (inactive), the “furin cleavage Z-score” value (15 min) is reported as 0.577 (inactive) and the “furin cleavage Z-score” value (30 min) is reported as 0.242 (inactive).

B10: HC1316 (peptide)
chain: CAVHGCPLPPAGNASASA
B10 was tested, and the “furin cleavage Z-score” value (7.5 min) was -0.297 (inactive), the “furin cleavage Z-score” value (15 min) was 0.367 (inactive) and the “furin cleavage Z-score” value (30 min) was 0.0305 (inactive).

B11: HC1672 (peptide)
chain: CAEEECSQHLAGNASASA
For B11, the “furin cleavage Z-score” value (7.5 min) was 0.0201 (inactive), the “furin cleavage Z-score” value (15 min) was 1.31 and the “furin cleavage Z-score” value (30 min) was 0.995 (inactive).

B12: EK2 (peptide)
chain: CAGDRVYIHPAGNASASA
With B12 the “furin cleavage Z-score” value (7.5 min) was -0.225 (inactive), the “furin cleavage Z-score” value (15 min) was -0.247 (inactive) and the “furin cleavage Z-score” value (30 min) was -0.383 (inactive).

B13: HC1715 (peptide)
chain: CAMEHCSQHLAGNASASA
With B13 the “furin cleavage Z-score” value (7.5 min) was -0.776 (inactive), the “furin cleavage Z-score” value (15 min) was -0.0908 (inactive) and the “furin cleavage Z-score” value (30 min) was 0.617 (inactive).

B14: HC455 (peptide)
chain: CAHPDATYSRAGNASASA
B14 was tested, and the “furin cleavage Z-score” value (7.5 min) was -0.242 (inactive), the “furin cleavage Z-score” value (15 min) was -1.51 (inactive) and the “furin cleavage Z-score” value (30 min) was -2.12 (inactive).

B15: FS-280 (peptide)
chain: CAPGSRKARFAGNASASA
With B15 the “furin cleavage Z-score” value (7.5 min) was 7.61 (active), the “furin cleavage Z-score” value (15 min) was 8.81 (active) and the “furin cleavage Z-score” value (30 min) was 9.66 (active).

B16: HC1373 (peptide)
chain: CASWTGALVTAGNASASA
B16 was tested, and the “furin cleavage Z-score” value (7.5 min) was 1.05, the “furin cleavage Z-score” value (15 min) was 1.42 and the “furin cleavage Z-score” value (30 min) was 0.57 (inactive).

B17: FS-372 (peptide)
chain: CAQWIRVKRTAGNASASA
With B17 the “furin cleavage Z-score” value (7.5 min) was 10 (active), the “furin cleavage Z-score” value (15 min) was 8.77 (active) and the “furin cleavage Z-score” value (30 min) was 8.64 (active).

B18: HC1387 (peptide)
chain: CAHHNLVYSTAGNASASA
In the case of B18, the “furin cleavage Z-score” value (7.5 min) is reported as 0.206 (inactive), the “furin cleavage Z-score” value (15 min) is reported as 0.355 (inactive) and the “furin cleavage Z-score” value (30 min) is reported as 0.257 (inactive).

B19: FS-199 (peptide)
chain: CASWNRVARTAGNASASA
B19 was tested, and the “furin cleavage Z-score” value (7.5 min) was 4.98 (active), the “furin cleavage Z-score” value (15 min) was 4.02 (active) and the “furin cleavage Z-score” value (30 min) was 5.03 (active).

B20: FS-204 (peptide)
chain: CATRSRRGRFAGNASASA
B20 was tested, and the “furin cleavage Z-score” value (7.5 min) was 2.71, the “furin cleavage Z-score” value (15 min) was 5.35 (active) and the “furin cleavage Z-score” value (30 min) was 4.64 (active).

B21: FS-1037 (peptide)
chain: CAMPRRRGRFAGNASASA
For B21, the “furin cleavage Z-score” value (7.5 min) was -0.497 (inactive), the “furin cleavage Z-score” value (15 min) was 1.44 and the “furin cleavage Z-score” value (30 min) was 2.55.

B22: FS-1392 (peptide)
chain: CAQRSRQKKTAGNASASA
For B22, the “furin cleavage Z-score” value (7.5 min) was -1.4 (inactive), the “furin cleavage Z-score” value (15 min) was -0.885 (inactive) and the “furin cleavage Z-score” value (30 min) was 0.286 (inactive).

B23: FS-1034 (peptide)
chain: CALWSRYGRFAGNASASA
For B23, the “furin cleavage Z-score” value (7.5 min) was 0.532 (inactive), the “furin cleavage Z-score” value (15 min) was 1.92 and the “furin cleavage Z-score” value (30 min) was -0.157 (inactive).

B24: HC461 (peptide)
chain: CAPWITPRCLAGNASASA
B24 was tested, and the “furin cleavage Z-score” value (7.5 min) was 1.9, the “furin cleavage Z-score” value (15 min) was 1.18 and the “furin cleavage Z-score” value (30 min) was 0.0858 (inactive).

B25: FS-701 (peptide)
chain: CAPMSRGDRFAGNASASA
With B25 the “furin cleavage Z-score” value (7.5 min) was -0.701 (inactive), the “furin cleavage Z-score” value (15 min) was -0.0648 (inactive) and the “furin cleavage Z-score” value (30 min) was 0.556 (inactive).

B26: HC2281 (peptide)
chain: CANLEVVTSTAGNASASA
B26 was tested, and the “furin cleavage Z-score” value (7.5 min) was 0.776 (inactive), the “furin cleavage Z-score” value (15 min) was -1.12 (inactive) and the “furin cleavage Z-score” value (30 min) was -0.725 (inactive).

B27: FS-1035 (peptide)
chain: CAMKSRLRRTAGNASASA
For B27, the “furin cleavage Z-score” value (7.5 min) was 6.13 (active), the “furin cleavage Z-score” value (15 min) was 6.71 (active) and the “furin cleavage Z-score” value (30 min) was 5.42 (active).

B28: FS-515 (peptide)
chain: CAVRGRAGRSAGNASASA
With B28 the “furin cleavage Z-score” value (7.5 min) was 1.52, the “furin cleavage Z-score” value (15 min) was 1.9 and the “furin cleavage Z-score” value (30 min) was 0.698 (inactive).

B29: FS-971 (peptide)
chain: CAAKGRAGRSAGNASASA
With B29 the “furin cleavage Z-score” value (7.5 min) was 7.82 (active), the “furin cleavage Z-score” value (15 min) was 7.81 (active) and the “furin cleavage Z-score” value (30 min) was 6.06 (active).

B30: FS-81 (peptide)
chain: CAQLSRAGRSAGNASASA
B30 was tested, and the “furin cleavage Z-score” value (7.5 min) was 6.21 (active), the “furin cleavage Z-score” value (15 min) was 8.4 (active) and the “furin cleavage Z-score” value (30 min) was 8.08 (active).

B31: HC1258 (peptide)
chain: CAPPSVASSSAGNASASA
For B31, the “furin cleavage Z-score” value (7.5 min) was 0.0747 (inactive), the “furin cleavage Z-score” value (15 min) was 0.138 (inactive) and the “furin cleavage Z-score” value (30 min) was 0.956 (inactive).

B32: FS-3168 (peptide)
chain: CARSARDTAQAGNASASA
B32 was tested, and the “furin cleavage Z-score” value (7.5 min) was 5.29 (active), the “furin cleavage Z-score” value (15 min) was 5.99 (active) and the “furin cleavage Z-score” value (30 min) was 5.11 (active).

B33: FS-2628 (peptide)
chain: CADHRRSVDSAGNASASA
B33 was tested, and the “furin cleavage Z-score” value (7.5 min) was -1.5 (inactive), the “furin cleavage Z-score” value (15 min) was 0.662 (inactive) and the “furin cleavage Z-score” value (30 min) was 1.77.

B34: FS-2548 (peptide)
chain: CARCRRSVSSAGNASASA
With B34 the “furin cleavage Z-score” value (7.5 min) was 4.14 (active), the “furin cleavage Z-score” value (15 min) was 2.68 and the “furin cleavage Z-score” value (30 min) was 3.73 (active).

B35: HC2113 (peptide)
chain: CARDVVCCSMAGNASASA
In the case of B35, the “furin cleavage Z-score” value (7.5 min) is reported as 0.281 (inactive), the “furin cleavage Z-score” value (15 min) is reported as -1.32 (inactive) and the “furin cleavage Z-score” value (30 min) is reported as 2.45.

B36: FS-3073 (peptide)
chain: CARSARKSNFAGNASASA
In the case of B36, the “furin cleavage Z-score” value (7.5 min) is reported as -1.18 (inactive), the “furin cleavage Z-score” value (15 min) is reported as 0.463 (inactive) and the “furin cleavage Z-score” value (30 min) is reported as -0.0584 (inactive).

B37: FS-1998 (peptide)
chain: CARCRRTVSMAGNASASA
In the case of B37, the “furin cleavage Z-score” value (7.5 min) is reported as 1.07, the “furin cleavage Z-score” value (15 min) is reported as 2.14 and the “furin cleavage Z-score” value (30 min) is reported as 4.65 (active).

B38: FS-2302 (peptide)
chain: CARSARDVSSAGNASASA
B38 was tested, and the “furin cleavage Z-score” value (7.5 min) was 9.56 (active), the “furin cleavage Z-score” value (15 min) was 8.78 (active) and the “furin cleavage Z-score” value (30 min) was 6.82 (active).

B39: HC1362 (peptide)
chain: CAGSWSTVSSAGNASASA
For B39, the “furin cleavage Z-score” value (7.5 min) was 0.499 (inactive), the “furin cleavage Z-score” value (15 min) was -0.166 (inactive) and the “furin cleavage Z-score” value (30 min) was -0.172 (inactive).

B40: FS-3077 (peptide)
chain: CARSERDVLLAGNASASA
In the case of B40, the “furin cleavage Z-score” value (7.5 min) is reported as 1.87, the “furin cleavage Z-score” value (15 min) is reported as -0.515 (inactive) and the “furin cleavage Z-score” value (30 min) is reported as 0.482 (inactive).

B41: HC1556 (peptide)
chain: CASVAHDGAGAGNASASA
For B41, the “furin cleavage Z-score” value (7.5 min) was -0.273 (inactive), the “furin cleavage Z-score” value (15 min) was -3.13 (inactive) and the “furin cleavage Z-score” value (30 min) was 0.415 (inactive).

B42: HC2119 (peptide)
chain: CAPDVVCCSMAGNASASA
B42 was tested, and the “furin cleavage Z-score” value (7.5 min) was -0.96 (inactive), the “furin cleavage Z-score” value (15 min) was 1.32 and the “furin cleavage Z-score” value (30 min) was -0.361 (inactive).

B43: FS-2085 (peptide)
chain: CARSARPLVQAGNASASA
With B43 the “furin cleavage Z-score” value (7.5 min) was -2.45 (inactive), the “furin cleavage Z-score” value (15 min) was 0.432 (inactive) and the “furin cleavage Z-score” value (30 min) was -1.67 (inactive).
